Results with a measured potency or affinity are listed apart. Inconclusive results are not listed. Calls of active or inactive are those of the source.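 How the source made its calls: active means compound whose fitted half-inhibition dose sits at or below twice its top tested dose in every test run; inconclusive means test runs disagree, or every run is unclear; inactive means inactive in every test run.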
These molecules were tested against Leucyl-cystinyl aminopeptidase (Mus musculus) (UniProt Q8C129) (assay: IRAP enzyme inhibitors, dose response, selectivity assay for ERAP1 modulator project, biochemical, dry powder samples, set 3 (AID 1117288)). Conditions: purified IRAP enzyme, Leu-AMC fluorescence, 1 h; series mostly up to 50 µM; activity change, negative = inhibition: at the top concentration.
Chain of Leucyl-cystinyl aminopeptidase (Mus musculus) (Q8C129 whole entry, looked up): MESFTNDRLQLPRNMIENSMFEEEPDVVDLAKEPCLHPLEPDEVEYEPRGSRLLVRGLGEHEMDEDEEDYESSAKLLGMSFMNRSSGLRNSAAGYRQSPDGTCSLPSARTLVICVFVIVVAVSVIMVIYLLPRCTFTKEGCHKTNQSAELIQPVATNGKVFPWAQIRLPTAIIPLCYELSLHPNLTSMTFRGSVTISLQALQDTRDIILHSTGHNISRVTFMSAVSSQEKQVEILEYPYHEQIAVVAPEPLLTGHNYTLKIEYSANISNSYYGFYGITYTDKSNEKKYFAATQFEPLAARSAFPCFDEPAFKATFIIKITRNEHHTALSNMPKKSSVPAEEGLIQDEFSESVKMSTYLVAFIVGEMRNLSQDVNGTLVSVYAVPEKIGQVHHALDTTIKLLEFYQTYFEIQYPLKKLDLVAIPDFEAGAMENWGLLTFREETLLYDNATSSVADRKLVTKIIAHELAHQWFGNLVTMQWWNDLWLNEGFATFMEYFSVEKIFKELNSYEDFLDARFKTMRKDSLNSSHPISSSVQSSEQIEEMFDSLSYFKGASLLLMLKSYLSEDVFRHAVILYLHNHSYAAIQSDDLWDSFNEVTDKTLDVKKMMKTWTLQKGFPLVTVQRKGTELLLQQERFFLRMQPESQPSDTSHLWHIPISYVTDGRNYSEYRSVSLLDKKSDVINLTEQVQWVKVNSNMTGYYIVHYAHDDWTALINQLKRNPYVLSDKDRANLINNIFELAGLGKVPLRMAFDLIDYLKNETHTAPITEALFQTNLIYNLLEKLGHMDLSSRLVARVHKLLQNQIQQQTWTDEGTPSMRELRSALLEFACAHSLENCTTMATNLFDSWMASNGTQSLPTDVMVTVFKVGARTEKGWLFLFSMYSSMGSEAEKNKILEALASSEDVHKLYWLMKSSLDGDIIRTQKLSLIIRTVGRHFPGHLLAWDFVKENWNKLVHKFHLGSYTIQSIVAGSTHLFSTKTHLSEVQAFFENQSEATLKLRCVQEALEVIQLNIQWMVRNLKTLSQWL

outcome, inactive:
COc1ccc(C(=O)O)cc1S(=O)(=O)Nc1cc(C(F)(F)F)ccc1N1CCCCC1

Activity change, negative = inhibition, inactive:
COc1ccc(C(=O)O)cc1S(=O)(=O)Nc1ccccc1N1CCCCC1 3.15%, COc1ccc(C(=O)O)cc1S(=O)(=O)Nc1cc(C)ccc1N1CCCCC1 -13.8%, O=C(O)c1ccc(Cl)c(S(=O)(=O)Nc2cc(C(F)(F)F)ccc2N2CCCCC2)c1 17.3%, COc1ccc(C(=O)O)cc1S(=O)(=O)Nc1cccc(N2CCCCC2)c1C(F)(F)F 13.9%, COc1ccc(C(=O)O)cc1S(=O)(=O)Nc1cc(C(F)(F)F)ccc1N(C)C 3.47%, O=C(O)c1ccc(Br)c(S(=O)(=O)Nc2cc(C(F)(F)F)ccc2N2CCCCC2)c1 -5.39%, COc1ccc(C(=O)O)cc1S(=O)(=O)N1CCN(c2ccc(C(F)(F)F)cc2N)CC1 14.3%, COC(=O)c1ccc(OC)c(S(=O)(=O)Nc2cc(C(F)(F)F)ccc2N2CCCCC2)c1 16.9%, Cc1ccc(C(=O)O)cc1S(=O)(=O)Nc1cc(C(F)(F)F)ccc1N1CCCCC1 -2.16%, COc1ccc(C(=O)O)cc1S(=O)(=O)Nc1cc(F)ccc1N1CCCCC1 13.7%, COc1ccc(C(=O)O)cc1S(=O)(=O)N(C)c1cc(C(F)(F)F)ccc1N1CCCCC1 5.09%, COc1ccc(C(=O)O)cc1S(=O)(=O)Nc1cc(C(F)(F)F)ccc1N1CCOCC1 28.6%, O=C(O)c1cccc(S(=O)(=O)Nc2cc(C(F)(F)F)ccc2N2CCCCC2)c1 22.7%, Cc1ccc(S(=O)(=O)Nc2cc(C(F)(F)F)ccc2N2CCCCC2)cc1C(=O)O 0.616%, COc1ccc(C(=O)O)cc1S(=O)(=O)Nc1ccc(N2CCCCC2)cc1C(F)(F)F 9.65%, COc1ccc(C(=O)O)cc1S(=O)(=O)Nc1cc(C(F)(F)F)ccc1N1CCN(C)CC1 26.8%, O=C(O)c1cc(F)cc(S(=O)(=O)Nc2cc(C(F)(F)F)ccc2N2CCCCC2)c1 -0.991%

From PubChem BioAssay AID1117288 (Broad Institute, 2014)
